Compound activity as filed in PubChem.
LASV entry inh = qHTS for Inhibitors of binding or entry into cells for Lassa Virus | AID 540256, 2011 | Lassa virus pseudotype entry inhibition, cell reporter | 300,000 tested, 1.2% active | Potency, µM (series often up to 37.9 µM), actives largely listed as inhibitors; calls by dose curve; tested in HEK293 cells; note: nearly all actives have a fitted effect of over 50% in size
Pf growth 96h = Primary qHTS for delayed death inhibitors of the malarial parasite plastid, 96 hour incubation. Potency, µM (top dose mostly 28.7 µM), usual class: inhibitors. 320,000 tested, 6.9% active. AID 504834, 2011. P. falciparum luciferase reporter growth, 96 h
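96 h incubation, 37 C, 5% CO2, of luciferase-reporter P. falciparum-infected RBCs (2% hematocrit, 0.05% parasitemia final) with test compounds; endpoint luminescence.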
MARV entry inh = qHTS for inhibitors of binding or entry into cells for Marburg Virus. Marburg virus pseudotyped entry inhibition, cell reporter. Potency, µM (highest dose often 37.8 µM), usual class: inhibitors. AID 540276, 2011. 300,000 tested, 1.8% active; calls by dose curve; tested in HEK293 cells
CHX counter = Cycloheximide Counterscreen for Small Molecule Inhibitors of Shiga Toxin; 300,000 tested, 12% active; max response, %; cell reporter, cycloheximide protein synthesis inhibition counterscreen; in the data active = max response mostly above about 13%, no sharp cut-off; inactive = mostly below about 14%; note: read at 38.3 µM for the half of the compounds with a filed dose
Pf growth 48h = Primary qHTS for delayed death inhibitors of the malarial parasite plastid, 48 hour incubation; P. falciparum luciferase growth in erythrocytes, 48 h; Potency, µM (top dose mostly 28.7 µM), actives largely listed as inhibitors; 310,000 tested, 5.9% active
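In quantitative HTS format, infected erythrocytes bearing luciferase-reporter parasites were treated for a single generation at 37 C. Luminescence after adding detection reagent served as the growth measure.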
Shiga toxin inh = A qHTS for Small Molecule Inhibitors of Shiga Toxin; Vero cells, Shiga toxin protein synthesis inhibition reporter; inhibition, % at 38.7 µM; 290,000 tested, 9.2% active; AID 2315, 2010; in the data active = inhibition mostly above about 28%, no sharp cut-off; inactive = mostly below about 43%
Of the large screens only hits and unclear results are named; the others gave an inactive call. Shown are actives, neighbours in structure and some others; about 19% of the full set was active somewhere. Unless noted, calls come from the whole dose curve; as a rule, active = well fitted inhibition curve with a large enough effect; inconclusive = small, poorly fitted or top-dose-only effect, or another doubt; inactive = no such curve, though single readings can be large or run the other way.

O=C(NC(=S)NCc1ccccc1)c1cccs1	none (no result: LASV entry inh, MARV entry inh)
Cc1ccc(C(=O)N2CCc3ccccc32)cc1	LASV entry inh inconclusive, CHX counter 31, Shiga toxin inh 90
C/C(=N\NC(=O)c1cccc(Cl)c1)c1cccc(NC(=O)c2ccco2)c1	Pf growth 96h 11.7µM, CHX counter 24.0, Pf growth 48h inconclusive, Shiga toxin inh 90.9
COC(=O)c1ccc(OCCOc2ccccc2)cc1	MARV entry inh inconclusive, CHX counter 22, Shiga toxin inh 59 (no result: Pf growth 48h)
CCCN(CC(=O)Nc1ccccc1OC)C(=O)c1ccc(COc2ccccc2)o1	Pf growth 96h inconclusive, Pf growth 48h 15µM (no result: LASV entry inh, MARV entry inh, CHX counter, Shiga toxin inh)
CCCCCCCNC(=O)C1(CC2CC(c3ccccc3)=NO2)CCNCC1 (stereo not drawn)	Pf growth 96h inconclusive, Pf growth 48h 12µM (no result: LASV entry inh, MARV entry inh, CHX counter, Shiga toxin inh)
Cc1ccc2cccc(SCC(=O)NCc3ccco3)c2n1	none (no result: Pf growth 96h)
COc1ccc(NC(=O)C(c2ccccc2)N(C)C(=O)CNC(C)=O)cc1 (stereo not drawn)	none (no result: Pf growth 96h)
COc1ccc(C(c2c(C)n(C)n(-c3ccccc3)c2=O)c2c(C)n(C)n(-c3ccccc3)c2=O)cc1OC	Pf growth 96h inconclusive, Pf growth 48h inconclusive (no result: LASV entry inh, MARV entry inh, Shiga toxin inh)
Cc1nnc(SCC(=O)NCc2ccco2)[nH]c1=O	none
C#CCO[C@@H]1C[C@H](n2cnc3c(NC(=O)c4ccccc4)ncnc32)O[C@@H]1CO	CHX counter 21.2 (no result: LASV entry inh, MARV entry inh)
Cc1oc(-c2ccccc2Cl)nc1CN(C)C(C)c1ccon1 (stereo not drawn)	Pf growth 96h inconclusive
O=C(Nc1nc2ccsc2c(=O)s1)c1ccc(Cl)cc1	CHX counter 30, Shiga toxin inh 88 (no result: LASV entry inh, MARV entry inh)
CCOc1ccc(C(=S)NC2CCCCC2)cc1OCC	Pf growth 96h inconclusive
CCOc1ccc(NC(=O)CCC(=O)NNC(=O)c2ccc(Br)o2)cc1	none
C=CCN1C(=O)c2ccc(C(=O)OCC(=O)N(CC)C3CCS(=O)(=O)C3)cc2C1=O (stereo not drawn)	none (no result: LASV entry inh, MARV entry inh, CHX counter, Shiga toxin inh)
CCN(CC)CCC(c1cc(OC)c(OC)c(OC)c1)c1c(OC)cc(OC)c2c(C)cc(=O)oc12 (stereo not drawn)	Pf growth 96h inconclusive, Pf growth 48h 9.3µM (no result: LASV entry inh, MARV entry inh)
COc1ccc(-n2c(SCC(=O)O)nc3sc4c(c3c2=O)CCC4)cc1	Pf growth 96h inconclusive, MARV entry inh inconclusive
Cc1ccc(C2=NN(S(C)(=O)=O)C(c3cccs3)C2)cc1 (stereo not drawn)	MARV entry inh inconclusive, CHX counter 35.4, Shiga toxin inh 178.1
COc1cccc(CN2CCN(CCCc3ccccc3)C(CCO)C2)c1O (stereo not drawn)	Pf growth 96h 7.38µM (no result: LASV entry inh, MARV entry inh)
CC(=O)NCCCCCC(=O)O	none (no result: LASV entry inh, MARV entry inh, CHX counter, Shiga toxin inh)
O=C(Nc1nc(-c2ccc(Cl)cc2)cs1)c1cccnc1	none (no result: Pf growth 96h)
Cc1ccc(S(=O)(=O)N(Cc2ccccc2)c2ccccc2C(=O)N2CCCCC2)cc1	LASV entry inh inconclusive, MARV entry inh 10µM, Pf growth 48h inconclusive
CCOC(=O)C1CCCN(C(=O)c2cc(S(=O)(=O)N(C)C)ccc2N2CCCC2)C1 (stereo not drawn)	Pf growth 96h inconclusive (no result: CHX counter, Shiga toxin inh)
C/C(=N\Nc1nc(N2CCCCC2)nc(N2CCOCC2)n1)c1cccs1	none
COc1cccc(NC(=O)N(Cc2cc3cc(C)cc(C)c3[nH]c2=O)CC2COCCO2)c1 (stereo not drawn)	Pf growth 48h 9.3µM
CCOc1ccc(NC(=O)CC2C(=O)N(c3ccccc3)C(=O)N2Cc2ccc3c(c2)OCO3)cc1 (stereo not drawn)	none (no result: Pf growth 96h, CHX counter, Pf growth 48h, Shiga toxin inh)
O=C1C(NS(=O)(=O)c2cccs2)=C(N2CCN(c3cccc(Cl)c3)CC2)C(=O)c2ccccc21	LASV entry inh inconclusive, MARV entry inh inconclusive, Pf growth 48h 12µM (no result: Pf growth 96h)
COc1ccc(-c2cc(-c3ccccc3)nc(Cl)n2)cc1OC	LASV entry inh inconclusive, Pf growth 96h inconclusive, MARV entry inh inconclusive, CHX counter 13.8
NS(=O)(=O)c1ccc(N=Cc2c(O)n(-c3nccs3)c(=O)c3ccccc23)cc1	Pf growth 96h inconclusive, Pf growth 48h 4.7µM
COc1cccc(CNCCc2cccc(F)c2)c1OC	Pf growth 96h 4.1µM (no result: LASV entry inh, MARV entry inh, Shiga toxin inh)
O=C(COc1ccc(S(=O)(=O)N2CCc3ccccc32)cc1Cl)NCc1ccccn1	LASV entry inh inconclusive, MARV entry inh inconclusive, Pf growth 48h inconclusive (no result: Pf growth 96h)
COc1ccc(-c2nnc(Nc3ccc(OC)c(C(N)=O)c3)c3ccccc23)cc1	none (no result: Pf growth 96h, MARV entry inh, CHX counter, Pf growth 48h, Shiga toxin inh)
Cc1cc(C)cc(N=Cc2[nH]c3ccc(Br)c(Cl)c3c2O)c1	Pf growth 96h inconclusive, MARV entry inh inconclusive, Pf growth 48h 1.5µM
